In PubChem BioAssay AID1159580 (chemical genetic matrix, 2015):
Where “and” joins values, the source holds several entries; their conditions need not be identical. Equal entries are not always repeated. Among all 5,500 compounds or so, about 2,000 (36%) were called active. Inconclusive results (about 18%) are left out. Rule as the data show it: active = normalized growth mostly below about 0.91 (no sharp cut-off); inconclusive = no clear call, values can overlap the other calls; inactive = mostly above about 0.92. This is one part of the list.

Assay: chemical genetic growth profiling, strain panel (AID 1159580);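 also: tested at 20 µM; growth read once vehicle control cultures reached saturation at 30 °C; 1 = growth at the plate median or of vehicle wells; lower values mean less growth of the strain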
Conditions: S. cerevisiae deletion strains, growth OD

Measured: normalized growth

O=C1NCC2(CCN(CCc3ccccc3)CC2)O1
inactive: locus YAL013W, strain DEP1, hits give low values 1.02 | locus YAL021C, strain ccr4, hits give low values 0.973 | locus YAL026C, strain drs2, hits give low values 0.99 | locus YAL030W, strain snc1, hits give low values 1 | locus YAL040C, strain CLN3, hits give low values 1 | locus YBL061C, strain skt5, hits give low values 0.983 | locus YBR009C, strain hhf1, hits give low values 0.992 | locus YBR021W, strain FUR4, hits give low values 1.01 | locus YBR023C, strain chs3, hits give low values 0.993 | locus YBR171W, strain sec66, hits give low values 0.99 | locus YBR229C, strain ROT2, hits give low values 1.01 | locus YBR231C, strain swc5, hits give low values 0.985 | locus YBR279W, strain paf1, hits give low values 1.01 | locus YCL011C, strain gbp2, hits give low values 1.01 | locus YCL016C, strain dcc1, hits give low values 1.02 | locus YCL029C, strain bik1, hits give low values 1 | locus YCL061C, strain MRC1 (second series), hits give low values 1.01 | locus YCL069W, strain vba3, hits give low values 0.982 | locus YCR088W, strain abp1, hits give low values 1.01 | locus YDL005C, strain med2, hits give low values 0.987 | locus YDL035C, strain GPR1, hits give low values 1.01 | locus YDL040C, strain nat1, hits give low values 0.996 | locus YDL074C, strain BRE1, hits give low values 1.02 | locus YDL101C, strain DUN1, hits give low values 1.02 | locus YDL134C, strain PPH21, hits give low values 1 | locus YDL185W, strain tfp1, hits give low values 1.01 | locus YDL192W, strain arf1, hits give low values 1.01 | locus YDR001C, strain nth1, hits give low values 0.99 | locus YDR069C, strain doa4, hits give low values 0.983 | locus YDR101C, strain arx1, hits give low values 0.994 | locus YDR137W, strain rgp1, hits give low values 0.989 | locus YDR150W, strain NUM1, hits give low values 1 | locus YDR159W, strain sac3, hits give low values 0.989 | locus YDR162C, strain NBP2, hits give low values 1.01 | locus YDR195W, strain ref2 0.973 | locus YDR297W, strain sur2, hits give low values 1 | locus YDR318W, strain mcm21, hits give low values 1.01 | locus YDR334W, strain swr1, hits give low values 0.983 | locus YDR335W, strain msn5, hits give low values 0.971 | locus YDR363W, strain ESC2, hits give low values 1 | locus YDR388W, hits give low values 1 | locus YDR392W, strain spt3, hits give low values 1.02 | locus YDR502C, strain sam2, hits give low values 0.995 | locus YEL003W, strain gim4, hits give low values 0.99 | locus YEL037C, strain rad23, hits give low values 0.982 | locus YEL061C, strain CIN8 (second series), hits give low values 0.978 | locus YEL061C, strain CIN8, hits give low values 1 | locus YER002W, strain NOP16, hits give low values 1.01 | locus YER015W, strain faa2, hits give low values 1 | locus YER016W, strain bim1, hits give low values 1.01 | locus YER110C, hits give low values 1 | locus YER111C, strain swi4, hits give low values 0.992 | locus YER155C, strain BEM2 (second series), hits give low values 0.996 | locus YER155C, strain BEM2, hits give low values 1 | locus YER167W, strain BCK2, hits give low values 1 | locus YFR010W, strain ubp6, hits give low values 0.965 | locus YGL078C, strain dbp3, hits give low values 0.994 | locus YGL086W, strain mad1, hits give low values 0.993 | locus YGL167C, strain pmr1, hits give low values 0.982 | locus YGL173C, strain kem1, hits give low values 0.979 | locus YGL227W, strain vid30, hits give low values 1 | locus YGL240W, strain doc1, hits give low values 0.969 | locus YGL248W, strain PDE1, hits give low values 1.01 | locus YGL253W, strain hxk2, hits give low values 0.982 | locus YGR078C, strain PAC10, hits give low values 1.01 and 1.02 | locus YGR135W, strain pre9, hits give low values 0.999 | locus YGR229C, strain SMI1, hits give low values 1 | locus YGR252W, strain gcn5, hits give low values 0.944 | locus YHR013C, strain ard1, hits give low values 0.974 | locus YHR027C, strain rpn1, hits give low values 1 | locus YHR030C, strain SLT2, hits give low values 1.01 and 0.988 | locus YHR079C, strain IRE1 (second series), hits give low values 1.01 | locus YHR079C, strain IRE1, hits give low values 0.979 | locus YHR094C, strain hxt1, hits give low values 1 | locus YHR129C, strain ARP1, hits give low values 1.02 | locus YHR142W, strain chs7, hits give low values 0.966 | locus YHR200W, strain rpn10, hits give low values 0.994 | locus YIL066C, strain RNR3, hits give low values 1.01 | locus YIL073C, strain SPO22, hits give low values 1.01 | locus YIL125W, strain kgd1, hits give low values 0.998 | locus YIR030C, strain dcg1, hits give low values 0.994 | locus YJL092W, strain hpr5, hits give low values 0.997 | locus YJL095W, strain BCK1 (second series), hits give low values 0.993 | locus YJL095W, strain BCK1, hits give low values 1.04 and 0.982 | locus YJL115W, strain asf1, hits give low values 0.976 | locus YJL129C, strain trk1, hits give low values 0.967 | locus YJL134W, strain LCB3, hits give low values 1.01 | locus YJL154C, strain vps35, hits give low values 1 | locus YJL164C, strain tpk1, hits give low values 1.01 | locus YJL166W, strain qcr8, hits give low values 0.997 | locus YJL168C, strain set2, hits give low values 1.01 | locus YJL187C, strain SWE1 (second series), hits give low values 1.02 | locus YJR043C, strain POL32, hits give low values 1.02 | locus YJR066W, strain TOR1, hits give low values 0.913 | locus YJR075W, strain HOC1, hits give low values 1 and 0.995
